This note sets out measurements from article PMC7862700, “An all-to-all approach to the identification of sequence-specific readers for epigenetic DNA modifications on cytosine”.

Holding throughout (assay): DAPPL (digital affinity profiling via proximity ligation, sequencing); 10 mM Tris-HCl pH 7.5, 50 mM NaCl, 1 mM DTT, 4% glycerol, room temperature, 30 min; GST-TFs on glutathione beads, 16-mer random dsDNA library, 0.1% formaldehyde crosslink after washing; high values mean tight binding
Holding throughout (conditions): protein: recombinant; tags: N-terminal GST; dsDNA, one strand shown

Assay [1] addresses T1, FLI1 (Homo sapiens, UniProt Q01543 1-452).
T1 sequence: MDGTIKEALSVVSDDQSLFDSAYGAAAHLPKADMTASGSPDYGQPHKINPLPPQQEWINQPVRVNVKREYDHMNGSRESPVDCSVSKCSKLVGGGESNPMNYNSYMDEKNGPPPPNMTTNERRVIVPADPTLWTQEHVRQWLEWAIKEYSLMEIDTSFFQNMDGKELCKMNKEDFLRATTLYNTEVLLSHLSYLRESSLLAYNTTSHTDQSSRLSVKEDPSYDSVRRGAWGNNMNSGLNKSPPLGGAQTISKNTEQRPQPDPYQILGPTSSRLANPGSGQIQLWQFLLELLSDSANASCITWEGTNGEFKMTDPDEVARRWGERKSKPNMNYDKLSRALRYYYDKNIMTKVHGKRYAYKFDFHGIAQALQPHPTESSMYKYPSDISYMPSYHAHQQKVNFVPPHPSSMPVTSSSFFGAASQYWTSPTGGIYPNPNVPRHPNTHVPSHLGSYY
In short, it runs like this: (§1)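 Sequencing on an Illumina NextSeq500 followed washing, crosslinking with 0.1% formaldehyde, proximity ligation (BsaI/T4 ligase, 1 h, 37 °C) and PCR amplification of pools that had been incubated for 30 min at room temperature with 200 nmole of a random double-stranded 16-mer DNA library in Tris/NaCl/DTT/glycerol buffer. Each pool held DNA-barcoded human transcription factors, expressed in yeast as GST fusions and captured on glutathione beads, plus a tag-only sample. Binding signal is a hexamer's read frequency for a factor divided by its frequency in the tag-only sample.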

Assay [2] concerns the target T2, GABPA (Homo sapiens, UniProt Q06546 1-454).
T2 sequence: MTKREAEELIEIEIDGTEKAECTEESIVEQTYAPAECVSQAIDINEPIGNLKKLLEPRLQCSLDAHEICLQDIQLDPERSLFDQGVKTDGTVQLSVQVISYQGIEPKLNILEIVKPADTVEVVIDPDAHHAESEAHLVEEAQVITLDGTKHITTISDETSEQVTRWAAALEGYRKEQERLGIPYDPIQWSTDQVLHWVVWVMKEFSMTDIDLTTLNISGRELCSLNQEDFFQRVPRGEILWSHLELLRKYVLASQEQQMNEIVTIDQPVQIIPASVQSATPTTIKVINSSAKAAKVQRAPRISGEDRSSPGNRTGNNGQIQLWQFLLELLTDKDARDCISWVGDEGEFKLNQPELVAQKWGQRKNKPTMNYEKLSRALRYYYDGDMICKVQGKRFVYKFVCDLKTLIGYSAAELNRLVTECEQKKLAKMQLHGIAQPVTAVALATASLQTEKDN
The method in brief:
as §1

In assay [3] the target is T3, ERG (Homo sapiens, UniProt P11308 1-479).
T3 sequence: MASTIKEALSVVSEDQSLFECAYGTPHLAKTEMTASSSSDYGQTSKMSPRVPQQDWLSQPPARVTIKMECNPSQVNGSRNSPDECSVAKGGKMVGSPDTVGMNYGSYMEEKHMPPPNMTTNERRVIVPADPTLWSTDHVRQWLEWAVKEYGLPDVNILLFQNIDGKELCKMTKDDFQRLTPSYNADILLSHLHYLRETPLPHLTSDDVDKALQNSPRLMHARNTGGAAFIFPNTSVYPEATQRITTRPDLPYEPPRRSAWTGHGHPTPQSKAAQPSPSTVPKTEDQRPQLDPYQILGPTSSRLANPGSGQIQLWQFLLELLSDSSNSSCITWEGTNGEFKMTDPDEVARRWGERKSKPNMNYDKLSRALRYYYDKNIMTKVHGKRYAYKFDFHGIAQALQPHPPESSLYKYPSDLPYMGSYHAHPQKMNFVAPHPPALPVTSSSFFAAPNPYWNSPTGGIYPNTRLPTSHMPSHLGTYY
The method in brief: as §1

For assay [4], the target named is ELF1 (Homo sapiens, UniProt P32519 1-619). In short, it runs like this:
as §1

Assay [5] has as its target T4, EHF (Homo sapiens, UniProt Q9NZC4 1-300).
T4 sequence: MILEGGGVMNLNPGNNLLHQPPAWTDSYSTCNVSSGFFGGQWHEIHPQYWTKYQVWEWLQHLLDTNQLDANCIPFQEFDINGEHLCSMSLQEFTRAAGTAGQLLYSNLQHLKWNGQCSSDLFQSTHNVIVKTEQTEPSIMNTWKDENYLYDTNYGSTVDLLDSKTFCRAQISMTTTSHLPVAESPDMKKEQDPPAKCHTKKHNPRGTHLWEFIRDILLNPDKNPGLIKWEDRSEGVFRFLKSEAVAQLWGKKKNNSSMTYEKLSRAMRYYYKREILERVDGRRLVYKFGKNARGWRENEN
In short, it runs like this: as §1

Assay [6] deals with SPI1 (Homo sapiens, UniProt P17947 1-270). In short, it runs like this: as §1
Assay [7] concerns the target SPIB (Homo sapiens, UniProt Q01892 1-262). The method in brief:
as §1

For assay [8], the target named is T5, ELK3 (Homo sapiens, UniProt P41970 1-407).
T5 sequence: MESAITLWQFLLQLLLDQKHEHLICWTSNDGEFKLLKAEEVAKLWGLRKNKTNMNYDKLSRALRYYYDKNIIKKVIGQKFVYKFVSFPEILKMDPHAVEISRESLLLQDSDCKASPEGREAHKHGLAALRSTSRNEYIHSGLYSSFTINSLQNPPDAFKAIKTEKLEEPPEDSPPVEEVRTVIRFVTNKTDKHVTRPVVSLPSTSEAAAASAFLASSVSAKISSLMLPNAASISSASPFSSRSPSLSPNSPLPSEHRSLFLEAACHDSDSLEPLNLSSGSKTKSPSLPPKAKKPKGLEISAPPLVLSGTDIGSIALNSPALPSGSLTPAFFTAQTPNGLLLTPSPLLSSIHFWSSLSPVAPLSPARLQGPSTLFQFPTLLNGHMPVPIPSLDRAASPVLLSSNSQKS
In short, it runs like this: as §1

Assay [9] addresses T6, FEV (Homo sapiens, UniProt Q99581 1-238).
T6 sequence: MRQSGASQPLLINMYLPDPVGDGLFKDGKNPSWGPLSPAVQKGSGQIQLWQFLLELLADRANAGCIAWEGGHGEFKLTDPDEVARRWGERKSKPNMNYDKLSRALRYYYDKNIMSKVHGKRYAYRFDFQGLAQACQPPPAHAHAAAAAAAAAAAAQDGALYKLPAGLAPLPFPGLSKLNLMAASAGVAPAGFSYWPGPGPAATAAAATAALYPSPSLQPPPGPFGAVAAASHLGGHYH
The method in brief:
as §1

The target in assay [10] is ETV5 (Homo sapiens, UniProt P41161 1-510). The method in brief: as §1
For assay [11], the target named is T7, SPIC (Homo sapiens, UniProt Q8N5J4 1-248).
T7 sequence: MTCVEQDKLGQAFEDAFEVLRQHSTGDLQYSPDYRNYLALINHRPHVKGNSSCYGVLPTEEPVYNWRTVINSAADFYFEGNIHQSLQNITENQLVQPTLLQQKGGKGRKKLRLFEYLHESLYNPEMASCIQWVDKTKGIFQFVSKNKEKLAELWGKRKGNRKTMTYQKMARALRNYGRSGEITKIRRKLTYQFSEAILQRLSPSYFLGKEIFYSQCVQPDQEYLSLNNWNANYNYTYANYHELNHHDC
The method in brief: as §1

Assay [12] deals with ELF4 (Homo sapiens, UniProt Q99607 1-663). In short, it runs like this:
as §1

Assay [13] has as its target ETV1 (Homo sapiens, UniProt P50549 1-477). The method in brief: as §1
Assay [14] concerns the target T8, ERF (Homo sapiens, UniProt P50548 1-548).
T8 sequence: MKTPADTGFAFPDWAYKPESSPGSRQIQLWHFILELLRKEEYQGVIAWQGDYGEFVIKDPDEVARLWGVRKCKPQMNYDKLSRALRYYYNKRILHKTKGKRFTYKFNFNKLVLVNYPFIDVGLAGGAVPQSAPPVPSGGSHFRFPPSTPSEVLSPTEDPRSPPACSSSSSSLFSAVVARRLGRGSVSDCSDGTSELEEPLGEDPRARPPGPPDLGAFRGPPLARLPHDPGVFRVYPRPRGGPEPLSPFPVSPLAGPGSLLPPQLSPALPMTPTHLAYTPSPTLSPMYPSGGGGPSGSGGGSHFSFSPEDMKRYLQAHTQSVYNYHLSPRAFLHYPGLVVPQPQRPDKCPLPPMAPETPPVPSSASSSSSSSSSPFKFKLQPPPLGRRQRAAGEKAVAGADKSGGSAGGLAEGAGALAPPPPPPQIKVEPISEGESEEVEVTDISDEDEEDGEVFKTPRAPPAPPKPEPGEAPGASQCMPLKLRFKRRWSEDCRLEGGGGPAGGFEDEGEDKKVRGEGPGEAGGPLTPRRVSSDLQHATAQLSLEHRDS
In short, it runs like this: as §1

Assay [15] has as its target T9, ETV3L (Homo sapiens, UniProt Q6ZN32 1-361).
T9 sequence: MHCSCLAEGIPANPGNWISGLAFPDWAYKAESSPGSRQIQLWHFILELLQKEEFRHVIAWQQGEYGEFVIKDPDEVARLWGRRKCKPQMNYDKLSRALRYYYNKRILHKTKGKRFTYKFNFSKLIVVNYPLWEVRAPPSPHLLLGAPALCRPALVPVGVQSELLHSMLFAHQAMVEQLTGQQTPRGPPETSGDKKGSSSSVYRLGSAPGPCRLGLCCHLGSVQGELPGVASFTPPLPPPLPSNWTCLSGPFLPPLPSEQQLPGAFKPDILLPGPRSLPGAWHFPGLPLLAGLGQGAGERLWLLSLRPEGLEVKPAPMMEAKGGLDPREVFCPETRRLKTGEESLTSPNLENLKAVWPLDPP
The method in brief:
as §1

For assay [16], the target named is T10, ETS2 (Homo sapiens, UniProt P15036 1-469).
T10 sequence: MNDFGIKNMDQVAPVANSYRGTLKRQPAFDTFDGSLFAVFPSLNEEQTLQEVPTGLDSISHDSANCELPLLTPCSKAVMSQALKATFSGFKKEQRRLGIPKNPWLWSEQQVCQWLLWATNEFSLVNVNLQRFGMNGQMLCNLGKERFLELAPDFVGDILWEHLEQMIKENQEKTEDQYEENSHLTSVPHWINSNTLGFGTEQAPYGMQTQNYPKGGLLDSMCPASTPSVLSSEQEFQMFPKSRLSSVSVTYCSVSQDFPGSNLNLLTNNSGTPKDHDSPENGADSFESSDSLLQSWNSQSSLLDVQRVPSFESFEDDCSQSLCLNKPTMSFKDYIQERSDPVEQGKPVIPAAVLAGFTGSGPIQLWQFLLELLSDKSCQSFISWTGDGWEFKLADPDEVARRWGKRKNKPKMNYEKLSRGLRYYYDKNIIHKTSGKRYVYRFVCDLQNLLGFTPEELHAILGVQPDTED
The method in brief:
as §1

In assay [17] the target is T11, ELF5 (Homo sapiens, UniProt Q9UKW6-2 1-255).
T11 sequence: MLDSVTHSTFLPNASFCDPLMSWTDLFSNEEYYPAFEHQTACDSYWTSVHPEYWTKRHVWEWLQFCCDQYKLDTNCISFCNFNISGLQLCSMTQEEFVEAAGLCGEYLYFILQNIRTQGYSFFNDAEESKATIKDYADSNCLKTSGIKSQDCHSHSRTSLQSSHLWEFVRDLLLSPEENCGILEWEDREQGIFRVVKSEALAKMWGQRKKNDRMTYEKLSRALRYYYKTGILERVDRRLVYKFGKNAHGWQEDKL
The method in brief:
as §1

For assay [18], the target named is T12, ETV3 (Homo sapiens, UniProt P41162-2 1-143).
T12 sequence: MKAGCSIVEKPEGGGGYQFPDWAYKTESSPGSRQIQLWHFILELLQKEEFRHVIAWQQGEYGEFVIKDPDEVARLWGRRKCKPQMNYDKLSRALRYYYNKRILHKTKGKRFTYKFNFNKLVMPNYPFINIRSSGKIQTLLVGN
The method in brief:
as §1

The target of assay [19] is ETV6 (Homo sapiens, UniProt P41212 1-452). The method in brief: as §1
Chain of ETV6 (P41212 whole entry): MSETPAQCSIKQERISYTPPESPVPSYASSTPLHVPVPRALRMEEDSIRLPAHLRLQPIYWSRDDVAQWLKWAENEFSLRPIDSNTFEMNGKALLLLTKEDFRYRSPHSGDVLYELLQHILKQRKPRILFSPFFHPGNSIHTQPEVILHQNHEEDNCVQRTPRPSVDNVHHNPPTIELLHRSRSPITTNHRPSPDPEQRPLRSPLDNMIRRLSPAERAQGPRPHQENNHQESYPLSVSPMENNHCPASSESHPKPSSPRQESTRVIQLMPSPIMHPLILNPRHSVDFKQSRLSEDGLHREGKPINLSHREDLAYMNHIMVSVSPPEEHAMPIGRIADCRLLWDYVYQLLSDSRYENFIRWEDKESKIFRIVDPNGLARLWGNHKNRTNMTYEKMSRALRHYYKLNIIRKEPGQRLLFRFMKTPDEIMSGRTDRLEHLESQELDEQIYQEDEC

Chain of ELF1 (P32519 whole entry): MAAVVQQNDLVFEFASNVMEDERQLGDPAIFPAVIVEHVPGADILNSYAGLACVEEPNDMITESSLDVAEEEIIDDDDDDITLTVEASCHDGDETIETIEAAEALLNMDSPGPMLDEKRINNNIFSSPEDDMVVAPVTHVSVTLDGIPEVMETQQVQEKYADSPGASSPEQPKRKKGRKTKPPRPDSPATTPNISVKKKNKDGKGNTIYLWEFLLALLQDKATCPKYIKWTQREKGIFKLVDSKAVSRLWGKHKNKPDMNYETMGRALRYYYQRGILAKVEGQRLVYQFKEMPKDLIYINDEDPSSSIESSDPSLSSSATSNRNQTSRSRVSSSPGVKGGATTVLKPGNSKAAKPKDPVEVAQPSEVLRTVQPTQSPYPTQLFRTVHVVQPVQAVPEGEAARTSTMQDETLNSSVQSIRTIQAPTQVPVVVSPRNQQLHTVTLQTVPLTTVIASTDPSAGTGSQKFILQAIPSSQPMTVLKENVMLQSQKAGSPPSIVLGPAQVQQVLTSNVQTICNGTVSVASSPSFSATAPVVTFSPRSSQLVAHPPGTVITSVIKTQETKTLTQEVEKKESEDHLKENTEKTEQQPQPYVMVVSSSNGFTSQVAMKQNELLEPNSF
Chain of ETV5 (P41161 whole entry): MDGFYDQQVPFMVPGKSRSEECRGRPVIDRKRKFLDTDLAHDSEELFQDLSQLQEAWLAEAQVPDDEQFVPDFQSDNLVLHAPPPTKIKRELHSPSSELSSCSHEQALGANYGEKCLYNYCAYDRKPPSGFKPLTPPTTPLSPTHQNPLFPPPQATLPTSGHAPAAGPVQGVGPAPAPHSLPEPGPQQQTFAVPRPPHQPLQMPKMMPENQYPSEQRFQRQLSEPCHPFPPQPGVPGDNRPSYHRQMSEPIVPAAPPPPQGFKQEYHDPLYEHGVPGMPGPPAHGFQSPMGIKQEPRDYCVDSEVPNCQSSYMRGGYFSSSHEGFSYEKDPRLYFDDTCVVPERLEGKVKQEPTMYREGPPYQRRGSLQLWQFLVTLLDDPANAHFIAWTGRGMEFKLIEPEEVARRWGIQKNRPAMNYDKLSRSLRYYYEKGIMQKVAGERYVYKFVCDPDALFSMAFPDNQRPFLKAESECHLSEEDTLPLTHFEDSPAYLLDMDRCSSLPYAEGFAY
Chain of SPIB (Q01892 whole entry): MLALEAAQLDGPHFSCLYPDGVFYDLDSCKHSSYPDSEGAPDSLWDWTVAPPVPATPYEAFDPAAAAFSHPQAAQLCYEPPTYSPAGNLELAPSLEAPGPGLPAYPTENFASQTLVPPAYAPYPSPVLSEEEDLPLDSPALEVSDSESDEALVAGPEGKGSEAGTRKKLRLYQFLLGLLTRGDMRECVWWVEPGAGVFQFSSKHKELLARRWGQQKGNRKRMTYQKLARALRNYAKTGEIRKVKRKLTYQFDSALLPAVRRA
Chain of ETV1 (P50549 whole entry): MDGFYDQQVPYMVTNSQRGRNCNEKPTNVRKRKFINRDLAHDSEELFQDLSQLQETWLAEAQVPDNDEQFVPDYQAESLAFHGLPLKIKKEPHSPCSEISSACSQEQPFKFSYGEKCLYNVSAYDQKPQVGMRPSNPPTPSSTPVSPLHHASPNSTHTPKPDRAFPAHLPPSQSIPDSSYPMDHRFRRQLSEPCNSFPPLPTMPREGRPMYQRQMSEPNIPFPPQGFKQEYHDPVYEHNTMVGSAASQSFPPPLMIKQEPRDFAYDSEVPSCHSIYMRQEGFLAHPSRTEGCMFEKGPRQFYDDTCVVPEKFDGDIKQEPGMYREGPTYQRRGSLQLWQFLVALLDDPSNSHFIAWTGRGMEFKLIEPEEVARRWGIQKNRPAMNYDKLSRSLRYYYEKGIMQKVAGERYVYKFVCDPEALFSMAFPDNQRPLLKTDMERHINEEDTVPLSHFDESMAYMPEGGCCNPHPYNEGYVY
Chain of ELF4 (Q99607 whole entry): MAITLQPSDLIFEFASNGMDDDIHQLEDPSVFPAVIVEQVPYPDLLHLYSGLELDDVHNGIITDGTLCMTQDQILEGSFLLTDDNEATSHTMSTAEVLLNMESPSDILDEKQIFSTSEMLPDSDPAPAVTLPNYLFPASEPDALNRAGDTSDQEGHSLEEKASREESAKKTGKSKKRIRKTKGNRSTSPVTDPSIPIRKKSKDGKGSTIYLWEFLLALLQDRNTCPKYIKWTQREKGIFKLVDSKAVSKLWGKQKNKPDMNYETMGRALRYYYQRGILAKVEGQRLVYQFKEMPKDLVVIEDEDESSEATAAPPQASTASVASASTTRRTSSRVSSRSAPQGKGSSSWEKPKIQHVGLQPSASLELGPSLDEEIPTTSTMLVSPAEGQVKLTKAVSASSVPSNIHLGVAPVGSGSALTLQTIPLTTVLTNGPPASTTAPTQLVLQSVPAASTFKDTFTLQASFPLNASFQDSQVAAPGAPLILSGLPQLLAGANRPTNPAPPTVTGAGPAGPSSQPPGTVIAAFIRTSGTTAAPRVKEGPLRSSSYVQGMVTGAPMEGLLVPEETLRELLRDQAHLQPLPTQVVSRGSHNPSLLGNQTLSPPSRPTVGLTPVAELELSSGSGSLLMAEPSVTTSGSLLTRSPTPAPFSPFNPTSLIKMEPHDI

With AAAGCG, the binding signal in assay [1] was 1.01 fold enrichment (6-mer frequency, TF over GST control); in [2], 1.03 fold enrichment (6-mer frequency, TF over GST control); in assay [3], 1.09 fold enrichment (6-mer frequency, TF over GST control); in [4] it was 1.06 fold enrichment (6-mer frequency, TF over GST control); in [5], 1.1 fold enrichment (6-mer frequency, TF over GST control); in assay [6], 1.53 fold enrichment (6-mer frequency, TF over GST control). Further, the binding signal was 1.1 fold enrichment (6-mer frequency, TF over GST control) in assay [7]; 1.08 fold enrichment (6-mer frequency, TF over GST control) in assay [8]; 1.06 fold enrichment (6-mer frequency, TF over GST control) in [9]; 1.18 fold enrichment (6-mer frequency, TF over GST control) in assay [10]; 1.08 fold enrichment (6-mer frequency, TF over GST control) in assay [11]; 1.11 fold enrichment (6-mer frequency, TF over GST control) in assay [12]. Further, the binding signal in [13] is 1.05 fold enrichment (6-mer frequency, TF over GST control); in assay [14], 1.13 fold enrichment (6-mer frequency, TF over GST control); in assay [15], 1.04 fold enrichment (6-mer frequency, TF over GST control); in assay [16] it was 1.04 fold enrichment (6-mer frequency, TF over GST control); in [17] it was 1.07 fold enrichment (6-mer frequency, TF over GST control); in assay [18], 1.14 fold enrichment (6-mer frequency, TF over GST control). The binding signal in [19] is 1.1 fold enrichment (6-mer frequency, TF over GST control).
